# In PubChem BioAssay (EPA / NIEHS):
# Results filed as inconclusive are left out. Calls of active or inactive are those of the source. How the source made its calls: active means hit-call score of the fitted dose curve at least 0.9, where 1 is the maximum; inconclusive means response in the unintended direction; inactive means score below 0.9.
# Tests used:
# [1] = molecular target: human Phosphodiesterase 10 (PDE10), PDE10A (gene 10846) (UniProt Q9Y233); assay: NVS_ENZ_hPDE10: NovaScreen (NVS) Enzymatic Assay for human Phosphodiesterase 10 (PDE10) (AID 2283195)
# Chain of human Phosphodiesterase 10 (PDE10), PDE10A (gene 10846) (Q9Y233 whole entry, looked up): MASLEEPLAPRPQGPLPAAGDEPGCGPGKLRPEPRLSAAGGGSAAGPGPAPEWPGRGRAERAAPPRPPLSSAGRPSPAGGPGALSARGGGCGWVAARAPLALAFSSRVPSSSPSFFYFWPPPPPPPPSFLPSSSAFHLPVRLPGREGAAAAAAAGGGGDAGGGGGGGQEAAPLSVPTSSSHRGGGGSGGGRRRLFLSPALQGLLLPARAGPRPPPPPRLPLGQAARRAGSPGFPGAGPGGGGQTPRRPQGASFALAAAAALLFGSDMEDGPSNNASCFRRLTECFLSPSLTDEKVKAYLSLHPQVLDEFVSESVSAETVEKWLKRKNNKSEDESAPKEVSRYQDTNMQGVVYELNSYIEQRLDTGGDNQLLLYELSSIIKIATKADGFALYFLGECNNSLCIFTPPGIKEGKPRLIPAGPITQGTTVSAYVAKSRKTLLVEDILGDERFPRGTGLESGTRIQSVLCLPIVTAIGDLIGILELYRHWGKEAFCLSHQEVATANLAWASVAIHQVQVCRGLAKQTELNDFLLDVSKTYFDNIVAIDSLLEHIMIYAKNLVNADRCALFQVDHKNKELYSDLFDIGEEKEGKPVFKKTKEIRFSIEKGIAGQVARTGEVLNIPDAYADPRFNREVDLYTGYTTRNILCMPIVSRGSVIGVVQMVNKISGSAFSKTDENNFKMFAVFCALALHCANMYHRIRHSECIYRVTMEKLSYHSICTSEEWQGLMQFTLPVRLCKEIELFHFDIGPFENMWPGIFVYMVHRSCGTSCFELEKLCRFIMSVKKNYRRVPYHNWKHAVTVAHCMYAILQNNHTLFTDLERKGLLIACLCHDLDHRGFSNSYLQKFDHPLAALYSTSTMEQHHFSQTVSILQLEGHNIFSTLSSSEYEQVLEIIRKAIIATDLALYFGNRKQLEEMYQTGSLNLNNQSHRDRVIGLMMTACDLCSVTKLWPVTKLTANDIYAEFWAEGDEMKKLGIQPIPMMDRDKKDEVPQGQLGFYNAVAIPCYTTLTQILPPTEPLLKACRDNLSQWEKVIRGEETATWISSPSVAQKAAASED
# In short: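 Fluorescence/mobility-shift readout of PDE10A enzyme activity, taken 1 h post-dosing. Primary screen in duplicate at 25 uM; actives (e.g. ≥30% inhibition) retested as singleton concentration-response, top concentration 50 uM.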
# [2] = molecular target: D(1A) dopamine receptor (Homo sapiens) (UniProt P21728); assay: NVS_GPCR_hDRD1: NovaScreen (NVS) G Protein-Coupled Receptor Assay for human Dopamine Receptor D1 (DRD1) (AID 2283269)
# Chain of D(1A) dopamine receptor (Homo sapiens) (P21728 whole entry, looked up): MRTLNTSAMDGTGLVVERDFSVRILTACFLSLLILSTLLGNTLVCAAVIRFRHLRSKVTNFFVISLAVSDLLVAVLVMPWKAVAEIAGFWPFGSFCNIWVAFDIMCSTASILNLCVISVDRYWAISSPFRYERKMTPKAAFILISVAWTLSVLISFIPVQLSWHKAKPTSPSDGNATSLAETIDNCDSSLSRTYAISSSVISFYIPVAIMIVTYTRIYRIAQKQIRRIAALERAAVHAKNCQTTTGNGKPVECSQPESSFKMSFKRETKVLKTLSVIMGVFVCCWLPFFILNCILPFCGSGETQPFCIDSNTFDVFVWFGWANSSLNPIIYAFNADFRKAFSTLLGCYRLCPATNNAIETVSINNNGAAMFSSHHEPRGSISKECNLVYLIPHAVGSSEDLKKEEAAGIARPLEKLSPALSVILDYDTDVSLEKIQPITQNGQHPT
# In short: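 Cell-free competition with radioligand, filter-trapped and scintillation-counted 1 h post-dose, using HEK293-derived human D1 preparation. Duplicate single-point testing at 25 uM first, then concentration series for actives; DMSO served as baseline, loss-of-signal scored.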
# [3] = molecular target: human Thromboxane A2 Receptor (TXA2), TBXA2R (gene 6915) (UniProt P21731); assay: NVS_GPCR_hTXA2: NovaScreen (NVS) G Protein-Coupled Receptor Assay for human Thromboxane A2 Receptor (TXA2) (AID 2283282);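 further: actives reduce bound radioligand signal relative to DMSO baseline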
# Chain of human Thromboxane A2 Receptor (TXA2), TBXA2R (gene 6915) (P21731 whole entry, looked up): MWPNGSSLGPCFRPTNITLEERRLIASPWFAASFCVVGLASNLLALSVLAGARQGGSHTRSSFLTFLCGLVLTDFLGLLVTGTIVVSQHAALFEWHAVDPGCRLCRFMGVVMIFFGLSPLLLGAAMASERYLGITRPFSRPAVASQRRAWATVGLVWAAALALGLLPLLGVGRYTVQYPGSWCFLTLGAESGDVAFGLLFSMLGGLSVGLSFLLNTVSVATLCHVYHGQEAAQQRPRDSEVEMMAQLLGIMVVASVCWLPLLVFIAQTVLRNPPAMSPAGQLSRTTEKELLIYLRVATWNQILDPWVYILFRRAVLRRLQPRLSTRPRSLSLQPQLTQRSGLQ
# In short: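 Filter scintillation counting of bound radioligand, human platelet protein, 1 h exposure. Single-concentration duplicates (25 uM) first, concentration-response follow-up for actives. Binding loss scored against DMSO baseline.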
# [4] = molecular target: human Neurokinin, NK2 Receptor, TACR2 (gene 6865) (UniProt P21452); assay: NVS_GPCR_hNK2: NovaScreen (NVS) G Protein-Coupled Receptor Assay for human Neurokinin, NK2 Receptor (AID 2283278);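 further: actives reduce bound radioligand signal relative to DMSO baseline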
# Chain of human Neurokinin, NK2 Receptor, TACR2 (gene 6865) (P21452 whole entry, looked up): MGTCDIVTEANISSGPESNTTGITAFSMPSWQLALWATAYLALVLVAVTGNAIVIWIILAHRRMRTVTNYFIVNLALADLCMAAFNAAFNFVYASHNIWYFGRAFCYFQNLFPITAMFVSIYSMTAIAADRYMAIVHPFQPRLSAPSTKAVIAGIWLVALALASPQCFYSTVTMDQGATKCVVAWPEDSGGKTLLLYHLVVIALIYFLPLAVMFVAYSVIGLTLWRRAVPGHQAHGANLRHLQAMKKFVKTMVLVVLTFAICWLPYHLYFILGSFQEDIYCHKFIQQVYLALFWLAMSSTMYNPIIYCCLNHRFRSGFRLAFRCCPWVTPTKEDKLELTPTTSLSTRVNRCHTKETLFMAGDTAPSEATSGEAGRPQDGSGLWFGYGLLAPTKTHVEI
# In short: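 Cell-free radioligand binding using receptor protein extracted from CHO cells; readings taken 4 hours after chemical dosing by filter-based scintillation counting. Primary screen ran single concentration (25 uM) in duplicate; actives followed up in concentration series, loss-of-signal versus DMSO baseline.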
# [5] = molecular target: sheep Cyclooxygenase-2 (Cox2), PTGS2 (gene 443460) (UniProt P79208); assay: NVS_ENZ_oCOX2: NovaScreen (NVS) Enzymatic Assay for sheep Cyclooxygenase-2 (Cox2) (AID 2283231)
# In short: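 Enzyme extracted from ovine placenta tested cell-free; activity read colorimetrically by absorbance 0.66 hour after dosing. Primary screen in duplicate at 25 uM; hits rerun as concentration series to 50 uM, loss of signal versus DMSO baseline.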
# [6] = molecular target: human Endothelin Receptor Type A (ETA), EDNRA (gene 1909) (UniProt P25101); assay: NVS_GPCR_hETA: NovaScreen (NVS) G Protein-Coupled Receptor Assay for human Endothelin Receptor Type A (ETA) (AID 2283265)
# In short: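 Cell-free radioligand displacement using SH-SY5Y-derived protein, 3 h incubation, filter-based scintillation counting. Primary screen in duplicate at 25 uM; actives then run in concentration-response up to 50 uM; loss of binding fitted versus DMSO.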
# [7] = molecular target: human Orphanin, Opioid Related Nociceptin Receptor 1 (ORL1), OPRL1 (gene 4987) (UniProt P41146); assay: NVS_GPCR_hORL1: NovaScreen (NVS) G Protein-Coupled Receptor Assay for human Orphanin, Opioid Related Nociceptin Receptor 1 (ORL1) (AID 2283283)
# In short: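 Filter-based radioligand displacement with receptor extracted from HEK293 cells, read 1 hour after dosing by scintillation counting. Duplicate single-point screen at 25 uM; qualifying chemicals then run in concentration-response to 50 uM, analysed relative to DMSO.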
# [8] = molecular target: human Adenosine A1 Receptor (AdoRA1), ADORA1 (gene 134) (UniProt P30542); assay: NVS_GPCR_hAdoRA1: NovaScreen (NVS) G Protein-Coupled Receptor Assay for human Adenosine A1 Receptor (AdoRA1) (AID 2283254)
# Chain of human Adenosine A1 Receptor (AdoRA1), ADORA1 (gene 134) (P30542 whole entry, looked up): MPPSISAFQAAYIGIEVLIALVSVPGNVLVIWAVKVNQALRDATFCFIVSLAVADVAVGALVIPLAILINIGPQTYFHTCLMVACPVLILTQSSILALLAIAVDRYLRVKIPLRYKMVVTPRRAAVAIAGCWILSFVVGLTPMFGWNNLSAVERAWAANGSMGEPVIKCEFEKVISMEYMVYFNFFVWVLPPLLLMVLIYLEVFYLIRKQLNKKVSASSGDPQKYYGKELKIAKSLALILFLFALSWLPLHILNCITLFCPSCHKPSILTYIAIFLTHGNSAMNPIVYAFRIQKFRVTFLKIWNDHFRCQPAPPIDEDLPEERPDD
# In short: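 Radioligand competition binding on human cortical membranes, 1 h after compound addition; bound radioactivity read by filtration and scintillation counting. Loss of signal versus DMSO baseline scored as displacement; primary screen duplicate at 25 uM, actives retested in concentration series.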
# [9] = molecular target: guinea pig Opioid, Kappa 1 Receptor (OpiateK), OPRK1 (gene 100135587) (UniProt P41144); assay: NVS_GPCR_gOpiateK: NovaScreen (NVS) G Protein-Coupled Receptor Assay for guinea pig Opioid, Kappa 1 Receptor (OpiateK) (AID 2283252);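 further: radioligand displacement from kappa opioid receptor in guinea pig cerebellar membranes; active means reduced radioligand binding relative to DMSO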
# In short: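 Guinea pig cerebellar membranes were incubated with a radioligand for 2 h after compound addition; bound radioactivity was read by filter-based scintillation counting. Loss of specific binding relative to DMSO baseline defined activity; primary screen at 25 uM in duplicate.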
# [10] = molecular target: Muscarinic acetylcholine receptor M2 (Homo sapiens) (UniProt P08172); assay: NVS_GPCR_hM2: NovaScreen (NVS) G Protein-Coupled Receptor Assay for human Muscarinic, M2 Receptor (AID 2283273)
# In short: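 Cell-free radioligand binding using membranes from CHO cells expressing the receptor; filter-based scintillation counting after 1 hour of compound exposure. Loss of specific binding relative to DMSO baseline; primary screen at 25 uM in duplicate, actives then run in concentration series.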
# [11] = molecular target: Tyrosine-protein phosphatase non-receptor type 11 (Homo sapiens) (UniProt Q06124); assay: NVS_ENZ_hPTPN11: NovaScreen (NVS) Enzymatic Assay for human Protein Tyrosine Phosphatase Non-receptor Type 11 (PTPN11) (AID 2283202)
# In short: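 Recombinant human PTPN11 activity on a fluorescent substrate, with substrate/product separated by electrophoretic mobility shift; read 0.5 h after dosing, loss of signal vs DMSO. Duplicate 25 uM screen, then concentration-response up to 50 uM.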
# [12] = molecular target: Tyrosine-protein phosphatase non-receptor type 12 (Homo sapiens) (UniProt Q05209); assay: NVS_ENZ_hPTPN12: NovaScreen (NVS) Enzymatic Assay for human Protein Tyrosine Phosphatase Non-receptor Type 12 (PTPN12) (AID 2283204)
# In short: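 Single-concentration duplicates (25 uM) preceded singleton concentration-response up to 50 uM for chemicals passing threshold. Cell-free recombinant PTPN12 activity was read 1.33 h after dosing via fluorescence after mobility-shift separation; loss of signal versus DMSO.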
# [13] = molecular target: human Vascular Endothelial Growth Factor Receptor 1 (VEGFR1), FLT1 (gene 2321) (UniProt P17948); assay: NVS_ENZ_hVEGFR1: NovaScreen (NVS) Enzymatic Assay for human Vascular Endothelial Growth Factor Receptor 1 (VEGFR1) (AID 2283226)
# Chain of human Vascular Endothelial Growth Factor Receptor 1 (VEGFR1), FLT1 (gene 2321) (P17948 whole entry, looked up): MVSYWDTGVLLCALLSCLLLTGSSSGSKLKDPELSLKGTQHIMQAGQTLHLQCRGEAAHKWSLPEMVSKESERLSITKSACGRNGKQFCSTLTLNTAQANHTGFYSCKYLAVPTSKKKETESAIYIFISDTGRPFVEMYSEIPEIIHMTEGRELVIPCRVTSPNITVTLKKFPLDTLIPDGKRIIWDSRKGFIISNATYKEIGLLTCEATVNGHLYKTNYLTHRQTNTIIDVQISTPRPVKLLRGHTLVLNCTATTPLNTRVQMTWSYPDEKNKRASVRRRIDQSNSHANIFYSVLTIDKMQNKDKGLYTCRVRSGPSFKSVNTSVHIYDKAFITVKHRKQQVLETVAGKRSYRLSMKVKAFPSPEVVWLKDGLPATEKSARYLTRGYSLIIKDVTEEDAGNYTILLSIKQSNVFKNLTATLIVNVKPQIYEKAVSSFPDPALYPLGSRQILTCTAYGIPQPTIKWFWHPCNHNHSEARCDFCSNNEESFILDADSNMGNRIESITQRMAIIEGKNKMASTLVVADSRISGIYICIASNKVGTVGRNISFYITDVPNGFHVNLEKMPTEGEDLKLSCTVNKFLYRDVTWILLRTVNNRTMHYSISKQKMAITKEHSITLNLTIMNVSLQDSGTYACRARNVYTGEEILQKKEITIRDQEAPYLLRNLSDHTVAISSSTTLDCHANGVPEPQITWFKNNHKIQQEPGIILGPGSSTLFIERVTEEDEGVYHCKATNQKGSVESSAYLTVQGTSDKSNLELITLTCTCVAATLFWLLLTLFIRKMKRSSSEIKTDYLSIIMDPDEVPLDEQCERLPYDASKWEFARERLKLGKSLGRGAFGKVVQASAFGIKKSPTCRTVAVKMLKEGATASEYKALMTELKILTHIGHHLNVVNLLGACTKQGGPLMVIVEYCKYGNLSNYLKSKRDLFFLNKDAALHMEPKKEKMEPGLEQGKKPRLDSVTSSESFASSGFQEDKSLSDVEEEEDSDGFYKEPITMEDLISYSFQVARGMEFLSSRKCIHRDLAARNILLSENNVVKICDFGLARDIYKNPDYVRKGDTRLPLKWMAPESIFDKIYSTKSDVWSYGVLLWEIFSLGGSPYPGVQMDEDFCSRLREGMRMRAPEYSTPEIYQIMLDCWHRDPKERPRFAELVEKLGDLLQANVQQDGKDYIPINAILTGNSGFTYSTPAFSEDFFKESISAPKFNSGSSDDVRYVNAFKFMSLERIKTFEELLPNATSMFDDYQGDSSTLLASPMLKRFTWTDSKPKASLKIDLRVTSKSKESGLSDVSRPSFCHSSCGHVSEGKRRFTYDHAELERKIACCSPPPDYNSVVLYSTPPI
# In short: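 Cell-free assay of recombinant human VEGFR1 kinase with substrate, measured 1 h after dosing; fluorescence with electrophoretic mobility-shift separation of substrate and product, referenced to DMSO; primary screen at 25 uM in duplicate, actives then run in concentration series.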
# [14] = molecular target: human Vascular Endothelial Growth Factor Receptor 3 (VEGFR3), FLT4 (gene 2324) (UniProt P35916); assay: NVS_ENZ_hVEGFR3: NovaScreen (NVS) Enzymatic Assay for human Vascular Endothelial Growth Factor Receptor 3 (VEGFR3) (AID 2283229)
# In short: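 Cell-free recombinant VEGFR3 kinase reaction with fluorescent substrate, read 1 h after dosing by electrophoretic mobility shift separation of substrate and product. Single-concentration duplicate screen at 25 uM, then concentration-response up to 50 uM; loss of activity versus DMSO.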
# [15] = molecular target: human Vascular Endothelial Growth Factor Receptor 2 (VEGFR2), KDR (gene 3791) (UniProt P35968); assay: NVS_ENZ_hVEGFR2: NovaScreen (NVS) Enzymatic Assay for human Vascular Endothelial Growth Factor Receptor 2 (VEGFR2) (AID 2283230)
# In short: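 Cell-free recombinant VEGFR2 kinase, fluorescent substrate with electrophoretic mobility-shift separation; read 1 h after dosing. Screened at 25 uM in duplicate, hits to concentration-response up to 50 uM; loss-of-signal versus DMSO.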
# [16] = molecular target: Muscarinic acetylcholine receptor M1 (Homo sapiens) (UniProt P11229); assay: NVS_GPCR_hM1: NovaScreen (NVS) G Protein-Coupled Receptor Assay for human Muscarinic, M1 Receptor (AID 2283270)
# In short: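 Cell-free radioligand displacement using membrane protein extracted from CHO cells, read by filter-based scintillation counting 1 h after dosing. Loss of bound signal fitted versus DMSO; primary screen single concentration 25 uM in duplicate, actives followed by concentration series.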
# [17] = molecular target: human Adenosine A2a Receptor (AdoRA2a), ADORA2A (gene 135) (UniProt P29274); assay: NVS_GPCR_hAdoRA2a: NovaScreen (NVS) G Protein-Coupled Receptor Assay for human Adenosine A2a Receptor (AdoRA2a) (AID 2283256)
# Chain of human Adenosine A2a Receptor (AdoRA2a), ADORA2A (gene 135) (P29274 whole entry, looked up): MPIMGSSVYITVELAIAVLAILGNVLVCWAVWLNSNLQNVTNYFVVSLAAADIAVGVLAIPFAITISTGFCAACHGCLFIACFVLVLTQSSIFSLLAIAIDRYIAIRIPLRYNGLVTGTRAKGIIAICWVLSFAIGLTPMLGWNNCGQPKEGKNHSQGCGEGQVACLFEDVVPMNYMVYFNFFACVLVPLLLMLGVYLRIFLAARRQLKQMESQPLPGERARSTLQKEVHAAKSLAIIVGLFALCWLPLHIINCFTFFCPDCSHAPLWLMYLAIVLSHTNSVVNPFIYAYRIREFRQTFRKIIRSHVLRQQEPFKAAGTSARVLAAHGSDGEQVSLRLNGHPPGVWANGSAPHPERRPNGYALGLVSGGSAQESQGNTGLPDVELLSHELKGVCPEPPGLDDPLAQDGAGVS
# In short: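 Cell-free radioligand binding on membranes from HEK293 expressing the receptor; competitive displacement read 1.5 h after dosing by filter-based scintillation counting. Primary screen in duplicate at 25 uM; actives followed in concentration series, with DMSO as baseline.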
# [18] = molecular target: guinea pig Leukotriene D4 Receptor (LTD4), CYSLTR1 (gene 100135514) (UniProt Q2NNR5); assay: NVS_GPCR_gLTD4: NovaScreen (NVS) G Protein-Coupled Receptor Assay for guinea pig Leukotriene D4 Receptor (LTD4) (AID 2283248)
# In short: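 Radioligand displacement on guinea pig lung membranes, 1 h incubation, filtration and scintillation counting; DMSO as negative control. Duplicate 25 uM primary screen, then singleton concentration-response up to 50 uM.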
# [19] = molecular target: sheep Cyclooxygenase-1 (Cox1), PTGS1 (gene 443551) (UniProt P05979); assay: NVS_ENZ_oCOX1: NovaScreen (NVS) Enzymatic Assay for sheep Cyclooxygenase-1 (Cox1) (AID 2283239);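 further: actives reduce cyclooxygenase activity so potencies are for inhibitors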
# Chain of sheep Cyclooxygenase-1 (Cox1), PTGS1 (gene 443551) (P05979 whole entry, looked up): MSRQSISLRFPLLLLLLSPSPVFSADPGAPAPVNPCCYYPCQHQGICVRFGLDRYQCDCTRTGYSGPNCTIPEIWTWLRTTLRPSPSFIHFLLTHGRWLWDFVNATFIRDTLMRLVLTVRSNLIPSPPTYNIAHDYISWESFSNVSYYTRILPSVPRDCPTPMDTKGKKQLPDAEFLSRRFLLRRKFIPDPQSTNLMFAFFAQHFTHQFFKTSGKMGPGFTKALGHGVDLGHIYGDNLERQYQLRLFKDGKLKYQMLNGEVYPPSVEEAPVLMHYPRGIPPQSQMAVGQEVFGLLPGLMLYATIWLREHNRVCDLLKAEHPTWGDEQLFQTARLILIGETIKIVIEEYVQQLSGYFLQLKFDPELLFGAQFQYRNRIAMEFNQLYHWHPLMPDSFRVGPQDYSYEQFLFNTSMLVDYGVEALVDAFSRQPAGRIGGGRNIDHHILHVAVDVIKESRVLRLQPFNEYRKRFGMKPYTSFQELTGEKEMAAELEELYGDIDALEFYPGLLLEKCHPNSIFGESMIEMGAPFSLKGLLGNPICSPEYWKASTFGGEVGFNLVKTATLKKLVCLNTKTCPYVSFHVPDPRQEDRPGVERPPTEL
# In short: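 Ovine seminal vesicle extract; absorbance (colorimetric) enzyme read-out at 0.66 h post-dose. Primary: single conc 25 uM, duplicate. Follow-up: concentration series on actives. Activity = signal loss vs DMSO baseline.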
# [20] = molecular target: human Phosphoinositide 3-kinase alpha (PI3Ka), PIK3CA (gene 5290) (UniProt P42336); assay: NVS_ENZ_hPI3Ka: NovaScreen (NVS) Enzymatic Assay for human Phosphoinositide 3-kinase alpha (PI3Ka) (AID 2283196)
# In short: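 Enzyme activity as fluorescence after mobility-shift separation of substrate and product, 1 h reaction, recombinant human PI3Kα; concentration-response to 50 uM max for chemicals passing a 25 uM duplicate screen.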
structure (smiles),measurement,setting,value
Nc1cc([N+](=O)[O-])cc(Cl)c1O,outcome,[1],inactive
C#CC(O)CCC (centres undefined),outcome,[1],inactive
O=C=Nc1cccc2c(N=C=O)cccc12,outcome,[2],inactive
same,AC50,[3],0.672 µM (active)
CC(=O)c1ccccc1N,outcome,[3],inactive
OCCC(O)CO (centres undefined),AC50,[2],37.4 µM (active)
Oc1ccc2c(c1)CCC2,outcome,[2],inactive
same,outcome,[3],inactive
CCN(CC)c1ccc(N=Nc2ccccc2)cc1,outcome,[2],inactive
same,outcome,[4],inactive
CCCCCCCCn1sc(Cl)c(Cl)c1=O,outcome,[5],inactive
same,outcome,[6],inactive
same,AC50,[7],16.5 µM (active)
O=C1c2ccccc2C(=O)c2c(Cl)cccc21,AC50,[8],13.3 µM (active)
Nc1cccnc1N,outcome,[1],inactive
same,AC50,[8],9.6 µM (active)
c1ccc(C[P+](c2ccccc2)(c2ccccc2)c2ccccc2)cc1,AC50,[9],1.98 µM (active)
same,outcome,[2],inactive
same,AC50,[10],1.22 µM (active)
same,outcome,[3],inactive
Cc1ccc(S(=O)(=O)C(I)I)cc1,outcome,[9],inactive
same,AC50,[8],33.2 µM (active)
same,AC50,[2],6.43 µM (active)
CCCCCCCCCCCCCC[P+](CCCC)(CCCC)CCCC,AC50,[11],14.8 µM (active)
same,AC50,[12],18.5 µM (active)
same,AC50,[13],10 µM (active)
same,AC50,[14],17.5 µM (active)
same,AC50,[15],11.4 µM (active)
same,AC50,[5],5.19 µM (active)
same,AC50,[6],6.26 µM (active)
same,AC50,[16],1.02 µM (active)
same,AC50,[7],6.46 µM (active)
CCOCN(C(=O)CS(=O)(=O)O)c1c(C)cccc1CC,outcome,[3],inactive
O=C1OC(=O)c2ccc3c4c(ccc1c24)C(=O)OC3=O,outcome,[4],inactive
CCC(C)CO (centres undefined),outcome,[8],inactive
CCOC(C=C(C)CCC=C(C)C)OCC,outcome,[17],inactive
same,outcome,[3],inactive
O=C(c1ccccc1)c1ccc(O)cc1O,outcome,[18],inactive
same,outcome,[8],inactive
same,AC50,[17],29.7 µM (active)
same,outcome,[3],inactive
O=C1C=CC(=O)N1c1ccc(Cc2ccc(N3C(=O)C=CC3=O)cc2)cc1,outcome,[1],inactive
same,AC50,[2],25 µM (active)
same,AC50,[4],28.4 µM (active)
CCN(CC)c1ccc(C=O)c(O)c1,outcome,[2],inactive
same,outcome,[3],inactive
CCN(CC)c1ccc(C=O)cc1,AC50,[3],4.65 µM (active)
Oc1ccc(C2(c3ccc(O)c(C4CCCCC4)c3)CCCCC2)cc1C1CCCCC1,outcome,[2],inactive
same,AC50,[10],8.57 µM (active)
same,AC50,[4],16.2 µM (active)
CC(C)CCCC(C)CCO (centres undefined),outcome,[19],inactive
C=CCOC(=O)CC(C)C,outcome,[13],inactive
C[C@]12CC[C@H]3C(=CCc4cc(O)ccc43)[C@@H]1CCC2=O,outcome,[18],inactive
Cc1cc(O)c(C(C)(C)C)cc1C(C)(C)C,outcome,[20],inactive
Brc1ccccn1,outcome,[1],inactive
CN1CN(C)CN(C)C1,outcome,[2],inactive
Nc1c(Br)cc([N+](=O)[O-])cc1Br,outcome,[17],inactive
CC1=CC2C3C=CC(C3)C2C1C (centres undefined),AC50,[19],30.4 µM (active)
O=C1c2c(O)ccc(Nc3ccc(CCO)cc3)c2C(=O)c2c([N+](=O)[O-])ccc(O)c21,AC50,[20],2.07 µM (active)
same,AC50,[13],0.885 µM (active)
same,outcome,[3],inactive
CCN(CC)c1ccc2c(c1)Oc1cc(N(CC)CC)ccc1C21OC(=O)c2ccccc21,outcome,[1],inactive
same,outcome,[3],inactive
O=C(Cl)c1ccc(Cl)cc1Cl,outcome,[1],inactive
